# JMJD2A Tudor inh: qHTS Assay for Inhibitors of JMJD2A-Tudor Domain; Lysine-specific demethylase 4A (Homo sapiens), O75164; AlphaScreen JMJD2A-Tudor / H3K4me3 peptide binding; Potency, µM (titrated, usually from 114 µM), without a hit: top-dose activity change, negative = inhibition, most hits filed as inhibitors; 390,000 tested, 4.4% active; also: % is scaled to controls: 0 for no effect and ±100 for the full control effect; nearly all actives have a fitted effect of over 50% in size
# BAZ2B inh: qHTS Assay for Inhibitors of BAZ2B; Bromodomain adjacent to zinc finger domain protein 2B (Homo sapiens), Q9UIF8; AlphaScreen BAZ2B-H3K14Ac peptide displacement; Potency, µM (doses to about 114 µM), for the others: at the top dose activity change, negative = inhibition, actives largely listed as inhibitors; 360,000 tested, 4.4% active; AID 504333, 2011; also: % is scaled to controls: 0 for no effect and ±100 for the full control effect; nearly all actives have a fitted effect of over 60% in size
#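 BAZ2B (50 nM) with biotin-H3(5-23)K14Ac peptide (50 nM) in PBS pH 7.4, 0.01% Tween-20, preformed 30 min, then compound 30 min at room temperature; top concentration 110uM. AlphaScreen streptavidin donor/nickel chelate acceptor beads (10 ug/mL final), 20 min dark, signal read.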
# HP1b chromo inh: HTS for Inhibitors of HP1-beta Chromodomain Interactions with Methylated Histone Tails | Chromobox protein homolog 1 (Homo sapiens), P83916 | AlphaScreen HP1-beta / biotin-H3K9me3 peptide binding | Potency, µM (top dose mostly 114 µM), for inactives: at the highest dose activity change, negative = inhibition, hits mostly inhibitors | 390,000 tested, 0.56% active; also: nearly all actives have a fitted effect of over 70% in size
#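 AlphaScreen: HP1-beta (50 nM) preformed 30 min with biotin-H3(1-18)K9me3 peptide (50 nM) in PBS pH 7.4, 0.01% Tween-20. Compound added for 30 min at RT, then streptavidin donor/nickel chelate acceptor beads (10 ug/mL) for 30 min.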
# G9a inh: qHTS Assay for Inhibitors of Histone Lysine Methyltransferase G9a. G9a H3K9 monomethylation, AlphaScreen, 2 h. 350,000 tested, 8.8% active. Potency, µM (series often up to 102 µM), for the others: top-dose activity, negative = inhibition, hits mostly inhibitors. AID 504332, 2011; also: % is scaled to controls: 0 for no effect and ±100 for the full control effect; nearly all actives have a fitted effect of over 75% in size
#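 Step 1: enzyme (final 20 nM) with compound, 15 min RT. Step 2: substrate peptide 500 nM and SAM 20 uM, 2 h RT. Step 3: anti-H3K9me1 antibody and AlphaScreen beads, 10 min, then plate read.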
# Sfp PPTase inh: qHTS Assay for Inhibitors of Bacillus subtilis Sfp phosphopantetheinyl transferase (PPTase); Biochemical Sfp PPTase activity, qHTS; Potency, µM, inactives show largest response in the series, negative = inhibition, hits mostly inhibitors; 310,000 tested, 3.5% active;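 also: the enzyme is Sfp with the accession as filed and its product quenches rhodamine fluorescence; 0% = enzyme reaction without inhibitor and -100% = no enzyme wells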
#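 Compounds were incubated with enzyme (final 15 nM) for 15 min at room temperature before substrate addition started the reaction. Fluorescence at 525 nm excitation, 598 nm emission was recorded immediately and after 30 minutes.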
# The depositor's hits bear a star; ? = inconclusive; . = no result shown; [ ] = dose if it differs, or a comment. Most compounds without a hit are left out; they make up all but 12% or so of the library. Calls follow the shape of the dose curve; as a rule, active = well fitted curve in the direction sought with a large enough effect; inconclusive = small, poorly fitted or top-dose-only effect, or another doubt; inactive = no such curve, though single readings can be large; an effect the other way counts as inactive or inconclusive. Potency is read from the fitted curve at half-maximal effect.
SMILES,JMJD2A Tudor inh,BAZ2B inh,HP1b chromo inh,G9a inh,Sfp PPTase inh
CSc1cnc2c(=O)n(C)c(=O)[nH]c2n1,-1%,7%,20%,5%[59 µM],10%
Cc1cc(/C=N/NC(=O)c2cccc(N(C)C)c2)c(C)n1-c1cc(C(=O)O)cc(C(=O)O)c1,40µM*,.,32µM*,11µM*,-6%
CS(=O)(=O)NCCOc1ccc(S(=O)(=O)NCCOc2ccccc2)cc1,-14%[11.4 µM],1%,22%,-7%,15%
Cc1cc(CNC(=O)C2CCC(=O)N(Cc3ccccc3F)C2)nn1C (stereo not given),-16%,-6%,31%,19%[0.501 µM],11%
C=C[C@@H](C1=CC(=O)C(OC)=C(OC)C1=O)c1ccccc1,.,.,.,.,11µM*
Cc1c(F)cccc1NC(=O)CCCCCC1NC(=O)NC1C (stereo not given),0.89µM*,1µM*,?,0.71µM*,-14%
CCN1CCN(c2ccc(S(=O)(=O)N3CCOCC3)cc2NC(=O)C2CCC(C(C)(C)C)CC2)CC1 (stereo not given),-28%,.,31%,.,.
CC(=O)Nc1cccc(C(=O)N2CCN(S(=O)(=O)Cc3ccccc3)CC2)c1,2%,.,18%[57 µM],.,.
COCCN1CN=C(Nc2nc3ccccc3o2)NC1,?,6%,39%,71µM*,5%
COc1cc(CNCCc2ccc(S(N)(=O)=O)cc2)ccc1OCc1ccc(Cl)cc1,-32%,-37%,-8%,.,-97%
S=c1[nH]nc(COc2ccccc2)n1/N=C/c1cccnc1,10µM*,-6%,-9%,1.8µM*,-5%
CC(C)(C)OC(=O)N1CCC(NC(=O)c2nc[nH]c2C(=O)N2CCN(C(=O)OC(C)(C)C)CC2)CC1,-29%,0%,16%,-5%[2.33 µM],.
CC(C)(C=O)C1=CC(=O)c2ccccc2C1=O,25µM*,50µM*,5µM*,1.8µM*,6.3µM*
[O-]/C(=C(\C(=S)Nc1cccc2ccccc12)[n+]1ccccc1)c1cccs1,79µM*,?,?,35µM*,?
CC1CC(=O)Nc2ccccc2N1C(=O)Nc1ccc(F)cc1 (stereo not given),-7%,-2%,32%,?,-6%
Cc1ccc(-c2cc(-c3ccccc3)c(C#N)c(SCC(O)CS(=O)(=O)Cc3ccccc3)n2)cc1 (stereo not given),-15%,-8%,-2%,?,.
CC(C)c1ccc(N(CC(=O)NC2CCCC2)C(=O)CCC(=O)Nc2ccccn2)cc1,50µM*,2%,8%,18%,10%
CCSc1oc(-c2ccco2)nc1S(=O)(=O)c1ccc(F)cc1,-15%,3%,14%,4µM*,-26%
CN(CCCCN1CCOCC1)Cc1nc(-c2ccc3c(c2)OCO3)no1,-10%,2%,20%,.,7%
CCOc1cc(C2C(C#N)=C(N)Oc3cc(N)ccc32)ccc1O (stereo not given),-18%,-6%,7%,.,-20%
NC(=O)c1c(NC(NC(=O)c2ccco2)C(=O)c2ccc(Cl)cc2)sc2c1CCCC2 (stereo not given),?,?,-10%,25µM*,56µM*
Cc1cc(OCC(=O)NCCCn2ccnc2)c2c(C)c(C)c(=O)oc2c1,-13%,-26%,32%,9%,18%
Cc1cc(CNc2ncnc3ccc(-c4ccc5c(c4)OCO5)cc23)c(C)o1,-33%,.,.,.,.
COc1cc(-c2nc3c(c(C)nn3-c3ccccc3)c3cc(OC)c(OC)cc23)ccc1O,-3%,-8%[57.1 µM],16%,30%[0.501 µM],0%
CCOC(=O)c1ccc(S(=O)(=O)Nc2nc3cc(S(=O)(=O)NC4=NCCCCC4)ccc3s2)cc1,89µM*,.,-22%,3.5µM*,28µM*
CC(=O)N(Cc1ccco1)c1nc(C(=O)Nc2ccc(Cl)cc2)c(C)s1,-23%,-13%,?,?,20µM*
CCc1cc(=O)oc2c3c(cc(OCC(=O)NCc4ccccn4)c12)OC(C)(C)CC3,-13%,2%,42%,-1%[12.7 µM],-5%
